From paper PMC7862700, “An all-to-all approach to the identification of sequence-specific readers for epigenetic DNA modifications on cytosine” come the findings set out here.

Assay in all cases: DAPPL (digital affinity profiling via proximity ligation, sequencing); 10 mM Tris-HCl pH 7.5, 50 mM NaCl, 1 mM DTT, 4% glycerol, room temperature, 30 min; GST-TFs on glutathione beads, 16-mer random dsDNA library, 0.1% formaldehyde crosslink after washing; high values mean tight binding
For one assay, the target named is T1, FLI1 (Homo sapiens, UniProt Q01543 1-452).
T1 sequence: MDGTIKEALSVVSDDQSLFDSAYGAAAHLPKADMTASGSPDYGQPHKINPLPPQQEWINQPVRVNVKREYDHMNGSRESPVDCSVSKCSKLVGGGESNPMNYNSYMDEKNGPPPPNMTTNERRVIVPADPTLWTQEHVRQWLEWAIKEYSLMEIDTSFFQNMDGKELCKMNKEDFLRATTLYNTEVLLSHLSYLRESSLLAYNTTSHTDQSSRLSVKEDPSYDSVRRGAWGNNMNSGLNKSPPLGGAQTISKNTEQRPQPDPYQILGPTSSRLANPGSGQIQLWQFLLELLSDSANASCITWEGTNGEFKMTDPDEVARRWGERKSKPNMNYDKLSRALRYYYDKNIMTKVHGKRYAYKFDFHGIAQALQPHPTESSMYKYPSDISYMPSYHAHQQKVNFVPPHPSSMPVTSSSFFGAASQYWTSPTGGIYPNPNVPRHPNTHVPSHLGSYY
The following applies: protein: recombinant; tags: N-terminal GST; dsDNA, one strand shown. The procedure, abridged: (§1)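 The binding signal reported is, for every hexamer, its read frequency for a factor over its read frequency for the tag-only sample. Reads came from pools of yeast-expressed, GST-fused human transcription factors on glutathione beads, barcoded with DNA and mixed with that sample, which were incubated with 200 nmole of a random double-stranded 16-mer DNA library in Tris/NaCl/DTT/glycerol buffer at room temperature for 30 min. After washing, the pools were crosslinked with 0.1% formaldehyde, proximity-ligated with BsaI/T4 ligase for 1 h at 37 °C, PCR-amplified and sequenced on an Illumina NextSeq500.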

The next assay deals with T2, ELK1 (Homo sapiens, UniProt P19419 1-428).
T2 sequence: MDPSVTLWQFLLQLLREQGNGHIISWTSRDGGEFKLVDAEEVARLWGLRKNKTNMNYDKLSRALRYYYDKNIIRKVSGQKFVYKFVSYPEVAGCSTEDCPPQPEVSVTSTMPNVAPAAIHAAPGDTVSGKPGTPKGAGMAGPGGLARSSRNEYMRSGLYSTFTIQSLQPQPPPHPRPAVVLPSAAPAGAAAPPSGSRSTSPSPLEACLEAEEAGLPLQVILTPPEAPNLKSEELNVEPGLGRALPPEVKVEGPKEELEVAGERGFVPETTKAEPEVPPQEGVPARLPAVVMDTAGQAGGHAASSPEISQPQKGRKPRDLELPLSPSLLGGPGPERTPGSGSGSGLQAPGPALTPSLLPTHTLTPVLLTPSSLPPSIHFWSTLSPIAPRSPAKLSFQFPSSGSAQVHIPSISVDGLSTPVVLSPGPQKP
The note with it: protein: recombinant; tags: N-terminal GST; dsDNA, one strand shown. The method in brief: as §1

The next assay concerns the target T3, GABPA (Homo sapiens, UniProt Q06546 1-454).
T3 sequence: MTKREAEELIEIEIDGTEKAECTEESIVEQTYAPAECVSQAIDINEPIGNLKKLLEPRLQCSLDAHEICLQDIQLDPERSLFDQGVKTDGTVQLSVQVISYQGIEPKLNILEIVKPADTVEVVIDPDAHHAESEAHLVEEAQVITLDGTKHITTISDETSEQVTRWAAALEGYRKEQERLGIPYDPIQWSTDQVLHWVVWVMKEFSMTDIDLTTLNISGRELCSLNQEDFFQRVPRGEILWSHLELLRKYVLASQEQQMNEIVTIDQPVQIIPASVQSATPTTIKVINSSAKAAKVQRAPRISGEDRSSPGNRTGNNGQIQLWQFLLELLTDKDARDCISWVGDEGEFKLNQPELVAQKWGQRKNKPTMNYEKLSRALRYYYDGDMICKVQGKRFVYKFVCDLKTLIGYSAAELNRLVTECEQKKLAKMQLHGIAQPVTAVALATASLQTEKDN
The note with it: protein: recombinant; tags: N-terminal GST; dsDNA, one strand shown. The procedure, abridged: as §1

In the next assay the target is T4, ERG (Homo sapiens, UniProt P11308 1-479).
T4 sequence: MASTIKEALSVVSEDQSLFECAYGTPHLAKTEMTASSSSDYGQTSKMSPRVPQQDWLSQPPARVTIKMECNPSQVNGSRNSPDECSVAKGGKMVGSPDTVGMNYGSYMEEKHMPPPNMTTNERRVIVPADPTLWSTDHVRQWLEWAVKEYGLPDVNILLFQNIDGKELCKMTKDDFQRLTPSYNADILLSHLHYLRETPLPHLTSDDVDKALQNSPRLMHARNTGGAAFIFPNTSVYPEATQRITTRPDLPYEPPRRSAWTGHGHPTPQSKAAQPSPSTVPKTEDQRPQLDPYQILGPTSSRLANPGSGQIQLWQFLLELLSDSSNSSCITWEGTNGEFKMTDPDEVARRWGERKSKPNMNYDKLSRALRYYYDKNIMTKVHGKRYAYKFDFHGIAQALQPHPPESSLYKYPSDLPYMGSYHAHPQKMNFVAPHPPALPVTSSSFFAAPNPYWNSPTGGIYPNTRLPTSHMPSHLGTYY
The following applies: protein: recombinant; tags: N-terminal GST; dsDNA, one strand shown. The procedure, abridged:
as §1

The next assay deals with ELF1 (Homo sapiens, UniProt P32519 1-619). The note with it: protein: recombinant; tags: N-terminal GST; dsDNA, one strand shown. The procedure, abridged: as §1
ELF1, sequence (P32519 whole entry): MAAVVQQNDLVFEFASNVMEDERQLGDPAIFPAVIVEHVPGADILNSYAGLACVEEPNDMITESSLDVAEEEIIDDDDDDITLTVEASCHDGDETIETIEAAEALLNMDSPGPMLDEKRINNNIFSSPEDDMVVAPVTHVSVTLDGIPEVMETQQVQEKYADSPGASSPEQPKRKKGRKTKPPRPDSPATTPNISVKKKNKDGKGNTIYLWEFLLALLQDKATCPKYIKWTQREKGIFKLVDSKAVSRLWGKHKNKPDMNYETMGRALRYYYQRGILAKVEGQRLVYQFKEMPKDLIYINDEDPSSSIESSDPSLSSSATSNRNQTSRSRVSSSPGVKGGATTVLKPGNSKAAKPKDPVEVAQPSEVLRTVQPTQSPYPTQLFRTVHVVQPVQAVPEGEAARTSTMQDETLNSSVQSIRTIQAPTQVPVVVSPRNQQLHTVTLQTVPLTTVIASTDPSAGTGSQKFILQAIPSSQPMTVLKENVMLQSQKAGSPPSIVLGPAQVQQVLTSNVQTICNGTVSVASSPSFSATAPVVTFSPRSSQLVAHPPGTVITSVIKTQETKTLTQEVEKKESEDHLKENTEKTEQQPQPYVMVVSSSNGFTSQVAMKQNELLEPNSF
Another assay addresses T5, EHF (Homo sapiens, UniProt Q9NZC4 1-300).
T5 sequence: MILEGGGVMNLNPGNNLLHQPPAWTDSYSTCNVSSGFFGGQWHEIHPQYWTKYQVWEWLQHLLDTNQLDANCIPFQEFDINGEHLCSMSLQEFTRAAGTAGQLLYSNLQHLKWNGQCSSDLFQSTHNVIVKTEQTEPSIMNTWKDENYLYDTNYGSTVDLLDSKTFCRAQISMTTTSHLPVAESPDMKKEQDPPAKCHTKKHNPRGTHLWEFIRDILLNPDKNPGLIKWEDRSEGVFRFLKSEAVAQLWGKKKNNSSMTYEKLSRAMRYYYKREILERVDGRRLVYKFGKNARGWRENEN
The following applies: protein: recombinant; tags: N-terminal GST; dsDNA, one strand shown. The method in brief:
as §1

Another assay addresses SPI1 (Homo sapiens, UniProt P17947 1-270). The following applies: protein: recombinant; tags: N-terminal GST; dsDNA, one strand shown. The procedure, abridged:
as §1

A further assay has as its target T6, ELK3 (Homo sapiens, UniProt P41970 1-407).
T6 sequence: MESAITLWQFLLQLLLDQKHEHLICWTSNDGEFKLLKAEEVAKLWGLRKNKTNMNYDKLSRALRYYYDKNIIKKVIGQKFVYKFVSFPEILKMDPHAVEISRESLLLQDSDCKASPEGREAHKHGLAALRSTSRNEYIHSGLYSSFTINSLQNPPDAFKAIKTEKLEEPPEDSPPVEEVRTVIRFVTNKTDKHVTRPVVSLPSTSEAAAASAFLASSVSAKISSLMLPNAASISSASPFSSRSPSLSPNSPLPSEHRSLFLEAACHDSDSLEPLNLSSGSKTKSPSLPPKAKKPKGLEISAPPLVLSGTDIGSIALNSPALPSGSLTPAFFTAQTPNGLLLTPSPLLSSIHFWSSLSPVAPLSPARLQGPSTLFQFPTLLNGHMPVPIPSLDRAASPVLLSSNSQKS
The note with it: protein: recombinant; tags: N-terminal GST; dsDNA, one strand shown. The procedure, abridged: as §1

The next assay addresses T7, FEV (Homo sapiens, UniProt Q99581 1-238).
T7 sequence: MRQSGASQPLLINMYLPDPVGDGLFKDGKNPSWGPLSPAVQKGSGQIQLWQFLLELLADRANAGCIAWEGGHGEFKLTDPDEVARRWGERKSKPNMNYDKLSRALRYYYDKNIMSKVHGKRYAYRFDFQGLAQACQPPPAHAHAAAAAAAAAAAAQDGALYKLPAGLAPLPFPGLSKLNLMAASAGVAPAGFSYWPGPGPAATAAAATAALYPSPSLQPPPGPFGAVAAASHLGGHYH
The following applies: protein: recombinant; tags: N-terminal GST; dsDNA, one strand shown. The method in brief:
as §1

The target of the next assay is ETV5 (Homo sapiens, UniProt P41161 1-510). The following applies: protein: recombinant; tags: N-terminal GST; dsDNA, one strand shown. The method in brief: as §1
ETV5, sequence (P41161 whole entry): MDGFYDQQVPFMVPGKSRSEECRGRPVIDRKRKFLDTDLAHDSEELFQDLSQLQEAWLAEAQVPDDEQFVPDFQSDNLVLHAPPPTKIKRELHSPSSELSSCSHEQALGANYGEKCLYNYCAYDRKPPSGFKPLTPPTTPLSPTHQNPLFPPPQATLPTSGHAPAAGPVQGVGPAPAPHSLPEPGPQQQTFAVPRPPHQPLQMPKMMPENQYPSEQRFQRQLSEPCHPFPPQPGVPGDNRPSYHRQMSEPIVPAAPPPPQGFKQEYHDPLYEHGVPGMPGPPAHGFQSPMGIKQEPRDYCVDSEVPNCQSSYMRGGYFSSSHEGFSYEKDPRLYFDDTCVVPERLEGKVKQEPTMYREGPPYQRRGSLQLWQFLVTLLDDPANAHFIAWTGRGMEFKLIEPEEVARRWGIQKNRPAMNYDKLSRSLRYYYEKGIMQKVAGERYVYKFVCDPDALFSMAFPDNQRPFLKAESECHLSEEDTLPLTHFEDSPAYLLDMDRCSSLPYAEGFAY
Another assay addresses HSF1 (Homo sapiens, UniProt Q00613 1-529). The note with it: protein: recombinant; tags: N-terminal GST; chain copies: 3; dsDNA, one strand shown. The method in brief: as §1
Another assay has as its target T8, SPIC (Homo sapiens, UniProt Q8N5J4 1-248).
T8 sequence: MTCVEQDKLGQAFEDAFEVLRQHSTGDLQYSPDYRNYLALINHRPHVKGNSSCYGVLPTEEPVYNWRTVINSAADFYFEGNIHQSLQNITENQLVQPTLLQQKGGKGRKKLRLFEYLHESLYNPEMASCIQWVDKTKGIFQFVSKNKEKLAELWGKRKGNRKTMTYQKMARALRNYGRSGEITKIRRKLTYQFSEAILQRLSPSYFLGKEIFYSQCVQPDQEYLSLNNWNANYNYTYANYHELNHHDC
The note with it: protein: recombinant; tags: N-terminal GST; dsDNA, one strand shown. The method in brief:
as §1

The next assay addresses ELF4 (Homo sapiens, UniProt Q99607 1-663). The note with it: protein: recombinant; tags: N-terminal GST; dsDNA, one strand shown. The method in brief:
as §1

In the next assay the target is T9, ELK4 (Homo sapiens, UniProt P28324-2 1-405).
T9 sequence: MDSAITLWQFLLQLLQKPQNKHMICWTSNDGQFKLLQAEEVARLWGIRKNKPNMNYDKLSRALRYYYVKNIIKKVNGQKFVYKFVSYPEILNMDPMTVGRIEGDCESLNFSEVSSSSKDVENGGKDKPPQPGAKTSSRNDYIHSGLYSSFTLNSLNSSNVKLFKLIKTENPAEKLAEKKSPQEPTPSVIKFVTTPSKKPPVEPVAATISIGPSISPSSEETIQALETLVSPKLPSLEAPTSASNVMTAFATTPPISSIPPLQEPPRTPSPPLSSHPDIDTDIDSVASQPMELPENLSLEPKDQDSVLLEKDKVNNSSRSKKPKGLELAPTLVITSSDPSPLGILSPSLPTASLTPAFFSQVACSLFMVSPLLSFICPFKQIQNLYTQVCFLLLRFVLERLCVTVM
The following applies: protein: recombinant; tags: N-terminal GST; dsDNA, one strand shown. The method in brief:
as §1

In the next assay the target is T10, ETV2 (Homo sapiens, UniProt O00321 1-342).
T10 sequence: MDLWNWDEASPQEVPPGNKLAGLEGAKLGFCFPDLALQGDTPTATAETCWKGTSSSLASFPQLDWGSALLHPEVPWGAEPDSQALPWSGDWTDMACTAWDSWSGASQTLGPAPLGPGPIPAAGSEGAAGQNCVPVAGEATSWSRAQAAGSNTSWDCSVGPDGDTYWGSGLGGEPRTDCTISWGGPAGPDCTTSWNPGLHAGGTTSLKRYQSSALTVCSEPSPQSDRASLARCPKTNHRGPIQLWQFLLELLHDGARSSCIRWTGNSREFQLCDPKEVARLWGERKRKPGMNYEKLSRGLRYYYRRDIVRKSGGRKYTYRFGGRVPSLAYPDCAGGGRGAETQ
The note with it: protein: recombinant; tags: N-terminal GST; dsDNA, one strand shown. The procedure, abridged:
as §1

In the next assay the target is T11, ELF3 (Homo sapiens, UniProt P78545 1-371).
T11 sequence: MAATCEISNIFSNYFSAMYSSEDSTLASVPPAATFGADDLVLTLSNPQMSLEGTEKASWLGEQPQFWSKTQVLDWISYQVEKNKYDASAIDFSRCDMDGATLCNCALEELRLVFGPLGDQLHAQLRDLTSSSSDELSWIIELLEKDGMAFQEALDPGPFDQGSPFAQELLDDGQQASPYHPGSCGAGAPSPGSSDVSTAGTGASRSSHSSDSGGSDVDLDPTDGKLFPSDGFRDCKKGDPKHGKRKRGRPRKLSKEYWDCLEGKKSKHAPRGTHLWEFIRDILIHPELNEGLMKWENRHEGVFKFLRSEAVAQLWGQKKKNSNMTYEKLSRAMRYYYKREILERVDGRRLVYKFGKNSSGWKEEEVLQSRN
The following applies: protein: recombinant; tags: N-terminal GST; dsDNA, one strand shown. The procedure, abridged:
as §1

A further assay has as its target ETV1 (Homo sapiens, UniProt P50549 1-477). The following applies: protein: recombinant; tags: N-terminal GST; dsDNA, one strand shown. The method in brief: as §1

ELF4, sequence (Q99607 whole entry): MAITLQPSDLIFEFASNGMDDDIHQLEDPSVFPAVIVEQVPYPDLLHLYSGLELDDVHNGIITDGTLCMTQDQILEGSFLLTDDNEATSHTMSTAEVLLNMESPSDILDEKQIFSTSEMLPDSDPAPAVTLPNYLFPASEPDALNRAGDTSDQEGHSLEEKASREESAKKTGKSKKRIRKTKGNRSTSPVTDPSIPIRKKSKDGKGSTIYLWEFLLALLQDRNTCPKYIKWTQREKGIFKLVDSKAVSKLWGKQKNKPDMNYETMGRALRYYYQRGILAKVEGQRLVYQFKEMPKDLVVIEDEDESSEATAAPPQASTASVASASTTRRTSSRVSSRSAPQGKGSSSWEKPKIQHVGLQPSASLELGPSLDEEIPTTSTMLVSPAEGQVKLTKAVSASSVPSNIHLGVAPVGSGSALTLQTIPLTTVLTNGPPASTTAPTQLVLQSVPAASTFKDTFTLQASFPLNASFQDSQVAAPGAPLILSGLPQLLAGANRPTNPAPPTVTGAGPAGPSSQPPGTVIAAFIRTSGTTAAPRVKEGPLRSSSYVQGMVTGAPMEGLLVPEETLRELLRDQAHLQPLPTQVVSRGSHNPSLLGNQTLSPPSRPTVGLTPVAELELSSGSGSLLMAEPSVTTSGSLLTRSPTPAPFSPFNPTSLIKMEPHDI
HSF1, sequence (Q00613 whole entry): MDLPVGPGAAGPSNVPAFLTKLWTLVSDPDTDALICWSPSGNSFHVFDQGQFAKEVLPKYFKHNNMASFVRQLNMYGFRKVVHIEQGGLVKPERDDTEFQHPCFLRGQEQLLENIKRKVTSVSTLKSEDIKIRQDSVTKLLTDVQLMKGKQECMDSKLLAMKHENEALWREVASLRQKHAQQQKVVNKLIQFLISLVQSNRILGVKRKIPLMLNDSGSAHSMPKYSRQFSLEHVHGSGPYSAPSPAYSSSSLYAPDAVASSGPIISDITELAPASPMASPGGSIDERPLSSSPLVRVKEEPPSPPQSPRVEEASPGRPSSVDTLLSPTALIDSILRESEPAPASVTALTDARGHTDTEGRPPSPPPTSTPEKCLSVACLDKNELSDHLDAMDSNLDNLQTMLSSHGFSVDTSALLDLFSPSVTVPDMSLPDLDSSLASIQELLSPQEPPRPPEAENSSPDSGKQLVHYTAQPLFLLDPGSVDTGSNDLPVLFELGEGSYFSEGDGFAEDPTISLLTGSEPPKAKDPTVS
ETV1, sequence (P50549 whole entry): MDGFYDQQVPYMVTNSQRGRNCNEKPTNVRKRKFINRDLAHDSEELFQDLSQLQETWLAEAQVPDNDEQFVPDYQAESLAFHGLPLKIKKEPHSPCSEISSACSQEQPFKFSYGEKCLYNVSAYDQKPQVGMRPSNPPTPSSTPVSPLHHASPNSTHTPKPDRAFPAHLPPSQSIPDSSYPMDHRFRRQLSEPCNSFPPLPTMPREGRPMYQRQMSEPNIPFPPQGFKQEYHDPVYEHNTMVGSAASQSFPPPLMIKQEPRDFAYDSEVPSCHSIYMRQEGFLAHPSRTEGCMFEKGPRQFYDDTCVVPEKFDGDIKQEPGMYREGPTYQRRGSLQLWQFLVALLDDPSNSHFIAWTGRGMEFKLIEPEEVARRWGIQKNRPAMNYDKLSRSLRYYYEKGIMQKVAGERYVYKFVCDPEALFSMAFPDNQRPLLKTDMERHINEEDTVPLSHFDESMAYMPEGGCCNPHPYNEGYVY

On to CATGAA, for which the binding signal is 1.08 fold enrichment (6-mer frequency, TF over GST control) with FLI1; 1.16 fold enrichment (6-mer frequency, TF over GST control) in the assay with ELK1; 1.03 fold enrichment (6-mer frequency, TF over GST control) in the assay with GABPA; 1.07 fold enrichment (6-mer frequency, TF over GST control) with ERG; 1.06 fold enrichment (6-mer frequency, TF over GST control) with ELF1; 1.15 fold enrichment (6-mer frequency, TF over GST control) in the assay with EHF. For the same sequence, the binding signal with SPI1 was 1.04 fold enrichment (6-mer frequency, TF over GST control); with ELK3, 1.11 fold enrichment (6-mer frequency, TF over GST control); with FEV, 1.03 fold enrichment (6-mer frequency, TF over GST control); in the assay with ETV5, 1.07 fold enrichment (6-mer frequency, TF over GST control); with HSF1 it was 1.05 fold enrichment (6-mer frequency, TF over GST control); with SPIC, 1.16 fold enrichment (6-mer frequency, TF over GST control). Besides, the binding signal with ELF4 was 1.1 fold enrichment (6-mer frequency, TF over GST control); with ELK4 it was 1.11 fold enrichment (6-mer frequency, TF over GST control); with ETV2, 1.06 fold enrichment (6-mer frequency, TF over GST control); in the assay with ELF3, 1.15 fold enrichment (6-mer frequency, TF over GST control); with ETV1, 1.08 fold enrichment (6-mer frequency, TF over GST control).
